PME-1 primary – blocks human protein phosphatase methylesterase 1. Q9Y570. recombinant PME-1, FP-Rh probe fluorescence polarization. inhibition, % at 5.9 µM. 320,000 compounds, 0.53% hits. AID 2130;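 active = inhibition above the campaign mean of all compounds plus 3 SD, cut at about 26% in these data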;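 also: competitive labeling of PME-1 active site by serine hydrolase directed probe; 0% = PME-1 with DMSO and 100% = wells lacking PME-1 enzyme; inhibitors block probe labeling so polarization falls and inhibition rises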
Target sequence (Q9Y570 whole entry, looked up): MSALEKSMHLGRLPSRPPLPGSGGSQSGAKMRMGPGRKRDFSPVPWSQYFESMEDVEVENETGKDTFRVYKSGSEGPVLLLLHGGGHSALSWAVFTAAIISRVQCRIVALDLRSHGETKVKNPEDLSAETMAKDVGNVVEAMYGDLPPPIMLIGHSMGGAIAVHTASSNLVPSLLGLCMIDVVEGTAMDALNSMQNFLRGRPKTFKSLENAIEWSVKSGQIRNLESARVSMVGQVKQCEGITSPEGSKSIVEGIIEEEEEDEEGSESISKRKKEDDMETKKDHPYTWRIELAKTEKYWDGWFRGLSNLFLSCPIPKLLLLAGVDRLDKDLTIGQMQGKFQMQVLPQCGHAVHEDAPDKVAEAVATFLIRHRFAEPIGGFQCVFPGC
LYPLA2 counter – LYPLA2 (human) inhibition in PME1 counter-screen; O95372; recombinant LYPLA2, FP-Rh probe fluorescence polarization; inhibition, % at 5.9 µM; 320,000 compounds, 0.38% hits; AID 2177;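 active = inhibition above the screen-wide mean plus 3 SD, limit set per campaign, cut at about 26% in these data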;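 also: 0% = LYPLA2 with DMSO and 100% = wells lacking LYPLA2 enzyme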
Fam108B inh – counter-screen for RBBP9 inhibitors: inhibitors of mouse Fam108B | 300,000 compounds, 0.33% hits | recombinant Fam108B, FP-Rh probe fluorescence polarization | inhibition, % at 9.51 µM;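 active = inhibition above the screen mean inhibition plus 3 SD, computed separately per campaign, cut at about 18% in these data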;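 also: inhibitors lower polarization as less probe binds the enzyme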
LYPLA1 counter – LYPLA1 (human) inhibition in PME1 counter-screen | 320,000 compounds, 0.16% hits | AID 2174 | recombinant LYPLA1, FP-Rh probe fluorescence polarization | O75608 | inhibition, % at 5.9 µM;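 active = inhibition above the mean of all tested compounds plus 3 SD, set per campaign, cut at about 14% in these data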;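 also: inhibitors block serine hydrolase probe labeling of LYPLA1 so polarization falls; 0% = enzyme with DMSO and 100% = wells lacking LYPLA1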
Target sequence (O75608 whole entry, looked up): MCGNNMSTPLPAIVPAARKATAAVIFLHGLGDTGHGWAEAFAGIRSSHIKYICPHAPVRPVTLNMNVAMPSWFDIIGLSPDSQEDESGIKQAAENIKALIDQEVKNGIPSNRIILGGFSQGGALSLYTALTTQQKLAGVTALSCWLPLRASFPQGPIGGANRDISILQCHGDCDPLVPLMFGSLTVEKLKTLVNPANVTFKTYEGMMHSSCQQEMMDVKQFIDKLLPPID
PREPL inh – inhibitors of human prolyl oligopeptidase-like enzyme PREPL; Q4J6C6; recombinant PREPL, fluorescence polarization activity-based probe; inhibition, % at 5.96 µM; 320,000 compounds, 0.68% hits; AID 2751;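 also: 0% = enzyme with DMSO and 100% = wells lacking enzyme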
Fam108b inh conf – Fam108b (mouse) hydrolase inhibition, confirmation assay; AID 1978; shares compounds with Fam108B inh; inhibition, % at 9.51 µM; 930 compounds, 44% hits; recombinant Fam108b, FP-Rh probe fluorescence polarization;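 active = inhibition above a limit from the primary screen, the mean over all compounds plus 3 SD, cut at about 19% in these data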;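 also: 0% = median of active Fam108b wells and 100% = catalytically dead S170A mutant; inhibitors free the probe so polarization falls as inhibition rises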
Fam108b inh – mouse ABHD17B inhibition. shares compounds with Fam108B inh. inhibition, % at 20 µM. 260 compounds, 44% hits. recombinant Fam108b, gel-based ABPP, fluorophosphonate probe; in the data active = inhibition above about 40%
LYPLA1 confirm – LYPLA1 (human) inhibition, confirmation counter-screen | 480 compounds, 69% hits | shares compounds with LYPLA1 counter | inhibition, % at 5.9 µM | recombinant LYPLA1, FP-Rh probe fluorescence polarization | AID 2233;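 active = mean inhibition across replicates above the hit cutoff set in the primary screen, cut at about 15% in these data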;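 also: loss of FP-Rh probe labeling of LYPLA1 seen as lower polarization; 0% = LYPLA1 with DMSO and 100% = wells lacking LYPLA1 enzyme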
LYPLA2 conf – counter-screen for PME1 inhibitors: confirmation of human LYPLA2 inhibitors. shares compounds with LYPLA2 counter. recombinant LYPLA2, FP-Rh probe fluorescence polarization. inhibition, % at 5.9 µM. 1,100 compounds, 72% hits;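 active = mean inhibition across replicates above the hit cutoff set in the primary screen, cut at about 26% in these data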;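 also: blocked labeling of the enzyme by serine hydrolase FP-Rh probe lowers polarization; 0% = enzyme with DMSO and 100% = wells lacking LYPLA2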
LYPLA2 gel ABPP – blocks human acyl-protein thioesterase 2 in gel ABPP; shares compounds with LYPLA2 counter; rhLYPLA2 in mouse brain proteome, gel ABPP FP-Rh; inhibition, % at 20 µM; 150 compounds, 30% hits; AID 652029;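 active = inhibition of LYPLA2 enzyme probe labeling above about 50%, limit read from the data; inactive = inhibition below that limit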;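 also: loss of FP-Rh probe labeling of the LYPLA2 gel band measured as band density; 0% = DMSO only control band and 100% = blank gel background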
PREPL inh cf – human PREPL inhibition, confirmation; shares compounds with PREPL inh; recombinant PREPL, fluorescence polarization activity probe; inhibition, % at 5.96 µM; 2,000 compounds, 67% hits;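 also: 0% = protein with DMSO and 100% = wells lacking protein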
* marks the source's active call; other numbers are inactive results; . = no result shown. Only some compounds are listed: those with a hit (about 1.3% of all), similar ones and a draw of the others. Rule as the data show it, unless noted: active = inhibition above about 43%; inactive = the rest.

SMILES | PME-1 primary | LYPLA2 counter | Fam108B inh | LYPLA1 counter | PREPL inh | LYPLA2 conf | PREPL inh cf | others
O=[N+]([O-])c1ccc(NCc2ccc(Cl)cc2)c2ccncc12 | 7 | 33* | 5 | 3 | 35 | 52* | . | LYPLA2 gel ABPP=49
COc1ccc2[nH]c(C)c(CCNCc3cc(OC)c(OC)c(OC)c3)c2c1 | -10 | 4 | 12 | 6 | 2 | . | .
O=C(COc1ccc2ccccc2c1)N1CCN(CC2CC3C=CC2C3)CC1 (stereo not given) | 1 | 26* | 1 | 20* | 29 | 25 | . | LYPLA1 confirm=34*
O=[N+]([O-])c1ccc(N2CCCCCC2)c2nonc12 | -23 | -21 | -7 | 16* | -41 | . | . | LYPLA1 confirm=24*
O=c1oc2ccccc2c(O)c1[C@H]1c2ccc(O)cc2Oc2c1c(=O)oc1ccccc21 | -1 | -7 | 2 | 6 | 1 | . | .
Cc1ccc(CN2CCN(CC(=O)N3CCC4(CC3)OCCO4)C2=O)cc1 | -8 | -12 | -3 | -2 | 7 | . | .
COC(=O)C1=C(c2ccccc2OCc2ccccc2)C[C@@H]2CC[C@H]1N2C(=O)NCc1cccc(C(F)(F)F)c1 | -5 | -2 | . | -3 | 9 | . | .
CCN(CC)C(=O)c1ccc(NC(=O)CCCSc2ccccc2)cc1 | -8 | 8 | 0 | -2 | -90 | . | .
O=C(COc1ccc(Br)cc1)N1CCN(Cc2ccc3c(c2)OCO3)CC1 | 1 | 32* | -1 | 6 | 4 | 25 | .
NCCCCCC(=O)OC1N=C(c2ccccc2Cl)c2cc(Br)ccc2NC1=O (stereo not given) | -1 | -2 | 2 | -4 | 59* | . | 46*
CN1CCN(C(=O)COc2ccc3ccccc3c2)CC1 | -8 | 2 | 1 | 4 | 6 | . | .
C[n+]1c(-c2ccccc2)c2cc(N)ccc2c2ccc(N)cc21 | 116* | 116* | 104* | 89* | 142* | 76* | 124* | Fam108b inh conf=70*;Fam108b inh=40*;LYPLA1 confirm=68*
Cc1ccc(CN2CCSc3ccc(C(=O)N4CCC5(CC4)OCCO5)cc32)cc1 | 13 | 7 | 3 | 3 | 82* | . | 74*
O=C(COc1ccc(Cl)cc1)N1CCN(C/C=C/c2ccccc2)CC1 | 1 | 70* | 1 | 26* | -5 | 77* | . | LYPLA1 confirm=24*
O=C(/C=C/c1ccc(F)cc1)NC(=S)N1C[C@H]2C[C@H](C1)c1cccc(=O)n1C2 | -3 | -1 | -1 | -7 | 6 | . | .
CN1C(C(=O)N2CCC3(CC2)OCCO3)=CC(c2ccc(F)cc2)=NS1(=O)=O | 2 | 10 | 5 | 3 | 9 | . | .
CN1CCc2cc(O)cc3c2[C@H]1Cc1ccc(O)c(O)c1-3 | 13 | 0 | 1 | -2 | 17 | . | .
CC(Cc1ccccc1)NC(=O)C(c1ccc(N)cc1)c1ccc(N)cc1 (stereo not given) | 2 | -6 | -3 | 4 | 50* | . | 33
NCCNc1ccc([N+](=O)[O-])c2cccnc12 | -3 | 2 | 4 | 1 | 5 | . | .
CC(Cc1ccccc1)NC(=O)c1ccc(N)cc1 (stereo not given) | -3 | 0 | 4 | 0 | -3 | . | .
C=C[C@@H]1C[C@@]1(C)[C@@H](NP(=O)(c1ccccc1)c1ccccc1)c1ccccc1 | 8 | 1 | -2 | -1 | 48* | . | 48*
O=[N+]([O-])c1ccc(NCc2ccccc2)c2nonc12 | 56* | 64* | 21* | 53* | 38 | 50* | . | Fam108b inh conf=38*;Fam108b inh=0;LYPLA1 confirm=36*
C1=C(c2c[nH]c3ccccc23)CCNC1 | -2 | 6 | -1 | -1 | 62* | . | 63*
CCN(CC)C(=O)c1ccc(NC(=S)NC(=O)CCc2ccccc2)cc1 | 1 | 30* | 1 | 0 | -5 | 21 | .
Cc1ccccc1NC(=O)Cc1nc(COC(=O)Cc2ccccc2)cs1 | 18 | 47* | . | 40* | 14 | -4 | . | LYPLA1 confirm=-2
SMILES | PME-1 primary | LYPLA2 counter | Fam108B inh | LYPLA1 counter | PREPL inh | LYPLA2 conf | PREPL inh cf | others
C=CCn1c(O)c(C(CC)=NCCc2c[nH]c3ccccc23)c(=O)[nH]c1=O | 2 | 6 | 2 | -3 | 49* | . | 52*
Nc1ccc2ccc3cccc[n+]3c2c1 | 4 | 8 | 5 | 3 | 38 | . | .
Cc1[nH]c2ccccc2c1CCCNC1CCCCC1 | -2 | -4 | -2 | 0 | 45* | . | 34
O=c1cc(C(F)(F)F)c2cc3c4c(c2o1)CCCN4CCC3 | 16 | 17 | 12 | 18* | 56* | . | 55* | LYPLA1 confirm=9
C[N+]1(C)C2CCC1CC(OC(=O)c1ccccc1)C2 (stereo not given) | 2 | 26* | 4 | 5 | 1 | 2 | .
Cn1ncnc2c(=O)n(C)c(=O)nc1-2 | 44* | 96* | 78* | 77* | 44* | 96* | 54* | LYPLA1 confirm=88*
CN1[C@@H]2CC[C@H]1CC(OC1c3ccccc3CCc3ccccc31)C2 (stereo not given in full) | 5 | 4 | 3 | -2 | 22 | . | .
C=C1C(O)[C@@H]2O[C@]3(CC[C@H](/C=C/C(C)[C@@H]4CC(C)=CC5(O[C@H](C[C@@](C)(O)C(=O)O)CCC5O)O4)O3)CC[C@H]2O[C@@H]1C(O)CC(C)[C@H]1OC2(CCCCO2)CCC1C (stereo not given in full) | . | . | . | . | 0 | . | .
COC(=O)C1=C(c2ccc(F)cc2OCc2ccccc2)C[C@@H]2CC[C@H]1N2C(=O)NCc1ccc2c(c1)OCO2 | -11 | -8 | . | -6 | 6 | . | .
Oc1ccc2c3c1OC1c4oc5ccccc5c4C[C@@]4(O)[C@@H](C2)N(CC2CC2)CC[C@]314 (stereo not given in full) | . | . | . | . | -5 | . | .
Cc1nonc1OCCNc1ccc([N+](=O)[O-])c2cccnc12 | 7 | 0 | -2 | 2 | 0 | . | .
Nc1ccccc1Cl | -8 | 0 | . | -1 | -6 | . | .
CCCCn1c(C)c(C(=O)OCC)c2c(CN3CCCC3)c(O)ccc21 | 27* | -3 | 46* | -2 | 55* | . | 34 | Fam108b inh conf=2
Cc1cc2c(C(F)(F)F)cc(=O)oc2c2c1NCCC2 | -1 | -6 | 2 | 0 | 6 | . | .
COC(=O)C1=C(c2c(C)noc2C)C[C@@H]2CC[C@H]1N2C(=O)NC1CCCCC1 | 1 | 5 | . | -2 | 2 | . | .
